# The source made the active and inactive calls.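 Rule for the calls, unless noted: active = NADPH fluorescence slope more negative than the mean of all samples by about 3 SD, 99.7% confidence; inactive = the rest.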
# Tests used:
# [1] = inhibitors of TNFa-induced NFkB p65 translocation, primary screen, imaging, HUVEC, MLSMR starter and 10KST1 sets (AID 438;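 active = inhibition above 20% together with a positive visual image hit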;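 note: compound added about 3h40 before a 20 min TNFalpha stimulation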;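 for inhibition: signal is the nuclear over cytoplasmic p65 intensity ratio per well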); details: HUVEC TNFa-induced p65 nuclear translocation; cell count: measured here: nuclei count (cytotoxicity indicator), at 2.08 µM; inhibition: at 2 µM, stronger effect = higher value, 0% TNFa-plus-vehicle, 100% no-TNFa wells
# [2] = inhibitors of mutant huntingtin aggregation, primary screen, imaging, exon1htt(103Q)mCFP cells, high-content imaging (AID 483;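 active = visual image review flags a hit and inhibition of aggregation exceeds 20%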;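 note: compound exposure lasted 3 days before fixation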;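 for nuclei count: percent of the per-plate median nuclei count of sample wells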); details: exon1htt(103Q)mCFP cell line, aggregate imaging, at 2 µM; inhibition of aggregation: stronger effect = higher value; nuclei count: measured here: cell count, toxicity
# [3] = inhibitors of E-selectin induction by TNFa, primary screen, imaging, HUVEC, immunofluorescence, MLSMR starter and 10KST1 sets (AID 487;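 active = visually confirmed hit in the image check and inhibition above 20%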;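 for inhibition: signal is fraction of cell area covered by stained E-selectin grains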;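 for nuclei count: 100% = median nuclei count of all wells on the same plate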); details: HUVEC TNFalpha-induced E-selectin immunofluorescence imaging, at 2 µM; inhibition: stronger effect = higher value; nuclei count: measured here: cell number, toxicity
# [4] = molecular target: Voltage-gated potassium channel subunit beta-2 (Rattus norvegicus) (UniProt P62483); assay: KvBeta enzyme negative modulators, primary screen, biochemical, NADPH fluorescence (AID 622;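 active = fluorescence slope higher than the sample average by over 3 SD, cut at about -0.22 in these data, passing the limit was not always enough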;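 note: slope of raw intensity against log time taken from 70 to 1610 s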); details: recombinant KvBeta, 4-cyanobenzaldehyde reduction, at 10 µM, stronger effect = higher value
# Chain of Voltage-gated potassium channel subunit beta-2 (Rattus norvegicus) (P62483 whole entry, looked up): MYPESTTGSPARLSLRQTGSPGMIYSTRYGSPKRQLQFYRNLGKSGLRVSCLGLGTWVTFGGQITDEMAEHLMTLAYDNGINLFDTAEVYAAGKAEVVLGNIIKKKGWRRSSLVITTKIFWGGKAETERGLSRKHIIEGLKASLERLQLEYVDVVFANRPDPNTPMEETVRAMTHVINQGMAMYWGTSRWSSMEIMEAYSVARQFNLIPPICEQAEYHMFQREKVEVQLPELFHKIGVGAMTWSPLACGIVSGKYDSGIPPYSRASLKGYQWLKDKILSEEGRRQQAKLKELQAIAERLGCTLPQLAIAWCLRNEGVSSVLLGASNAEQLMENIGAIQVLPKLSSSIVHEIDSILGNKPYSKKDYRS
# [5] = molecular target: Voltage-gated potassium channel subunit beta-2 (Rattus norvegicus) (UniProt P62483); assay: KvBeta positive modulators, primary screen, biochemical, NADPH fluorescence (AID 623); details: Recombinant KvBeta, NADPH fluorescence decrease slope, 10 min; at 10 µM; stronger effect = lower value;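 note: fluorescence intensity change per second fitted from 20 to 320 s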
# [6] = molecular target: Alpha-2C adrenergic receptor (Homo sapiens) (UniProt P18825); assay: modulators of alpha2C/GIRK thallium flux, primary screen, cell-based, HEK293 alpha2C/GIRK1/2 (AID 624;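 active = fluorescence slope after compound addition differing from the mean of all screened samples at 99.7% confidence, in either direction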;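 note: slope of fluorescence ratio to pre-addition baseline per second over 15 to 24 s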); details: thallium flux BTC fluorescence, at 10 µM, actives lie on both sides
# Chain of Alpha-2C adrenergic receptor (Homo sapiens) (P18825 whole entry, looked up): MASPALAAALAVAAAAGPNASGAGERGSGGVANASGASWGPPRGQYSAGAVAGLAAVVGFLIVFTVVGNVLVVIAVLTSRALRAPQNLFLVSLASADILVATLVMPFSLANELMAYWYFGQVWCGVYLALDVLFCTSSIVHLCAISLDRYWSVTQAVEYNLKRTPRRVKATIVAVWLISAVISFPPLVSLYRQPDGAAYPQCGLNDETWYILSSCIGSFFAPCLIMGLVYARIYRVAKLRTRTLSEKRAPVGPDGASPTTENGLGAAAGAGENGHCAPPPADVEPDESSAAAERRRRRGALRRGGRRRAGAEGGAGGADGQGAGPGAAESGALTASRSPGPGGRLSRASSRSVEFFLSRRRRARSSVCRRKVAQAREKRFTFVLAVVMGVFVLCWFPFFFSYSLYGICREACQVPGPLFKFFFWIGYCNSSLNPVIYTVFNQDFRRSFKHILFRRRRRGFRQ
# [7] = inhibitors of Sendai virus-induced IRF3 signaling, primary screen, TLR/RLR signaling modifier project, cell-based, Sendai virus stimulus, luciferase, 10K MLSCN set (AID 602276;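 active = inhibition at or above 50% at 10 µM; inactive = inhibition below 50%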;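 note: firefly luciferase from ISG56 promoter only with Renilla not read in this screen; 0% = Sendai virus plus DMSO and 100% = medium plus DMSO without virus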); details: HEK293 RL24 IRF3 luciferase reporter, at 10 µM, stronger effect = higher value
# [8] = inhibitors of poly I:C-induced TLR3 signaling, primary screen, cell-based, poly I:C stimulus, luciferase, 10K MLSCN set (AID 602277;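 active = inhibition of the reporter signal at or above 50%; inactive = inhibition below 50%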); details: HEK293-TLR3 RL24 IRF3 luciferase reporter, at 10 µM, stronger effect = higher value
smiles,measurement,setting,value
Cc1cc(NC(c2cccnc2)c2c(C)[nH]c3ccccc23)no1 (centres undefined),cell count,[1],514
same,inhibition,[1],2.5% (inactive)
same,inhibition of aggregation,[2],7.6% (inactive)
same,nuclei count,[2],112%
same,inhibition,[3],-105% (inactive)
same,nuclei count,[3],135%
same,fluorescence slope,[4],-0.596 (inactive)
same,NADPH fluorescence slope,[5],-4.4e-05 (inactive)
same,slope,[6],0.00254 (inactive)
same,inhibition,[7],17.8% (inactive)
same,inhibition,[8],28.6% (inactive)
CCN1CCN(C(=O)c2cc3c(=O)n(C)c4ccccc4c3n2C)CC1,cell count,[1],601
same,inhibition,[1],20.7% (inactive)
same,inhibition of aggregation,[2],-10.2% (inactive)
same,nuclei count,[2],102%
same,inhibition,[3],-89.4% (inactive)
same,nuclei count,[3],126%
same,fluorescence slope,[4],-0.583 (inactive)
same,NADPH fluorescence slope,[5],-1.9e-05 (inactive)
same,slope,[6],0.00682 (inactive)
same,inhibition,[7],2.73% (inactive)
same,inhibition,[8],32.2% (inactive)
Cc1cc2ncc(-c3ccc(Cl)cc3)c(N)n2n1,cell count,[1],930
same,inhibition,[1],-1.7% (inactive)
same,inhibition of aggregation,[2],-6% (inactive)
same,nuclei count,[2],129%
same,inhibition,[3],-36.3% (inactive)
same,nuclei count,[3],125%
same,fluorescence slope,[4],-0.583 (inactive)
same,NADPH fluorescence slope,[5],2.1e-05 (inactive)
same,slope,[6],0.00574 (inactive)
same,inhibition,[7],-34% (inactive)
same,inhibition,[8],-158% (inactive)
Cc1ccc(CNC(=O)C2CCN(S(=O)(=O)c3cccs3)CC2)o1,cell count,[1],296
same,inhibition,[1],-3.4% (inactive)
same,inhibition of aggregation,[2],11.2% (inactive)
same,nuclei count,[2],76.7%
same,inhibition,[3],-23.9% (inactive)
same,nuclei count,[3],103%
same,fluorescence slope,[4],-0.617 (inactive)
same,NADPH fluorescence slope,[5],-3.4e-05 (inactive)
same,slope,[6],0.00605 (inactive)
same,inhibition,[7],7.81% (inactive)
same,inhibition,[8],5.31% (inactive)
O=S(=O)(c1ccc(S(=O)(=O)N(Cc2ccco2)Cc2ccccc2Cl)cc1)N1CCCC1,cell count,[1],818
same,inhibition,[1],-6.1% (inactive)
same,inhibition of aggregation,[2],-2.8% (inactive)
same,nuclei count,[2],108%
same,inhibition,[3],-38.1% (inactive)
same,nuclei count,[3],126%
same,fluorescence slope,[4],-0.587 (inactive)
same,NADPH fluorescence slope,[5],-3.1e-05 (inactive)
same,slope,[6],0.00951 (inactive)
same,inhibition,[7],8.74% (inactive)
same,inhibition,[8],28% (inactive)
CC(C)Sc1nc2c(c(=O)n1-c1ccc(F)cc1)SCC2,cell count,[1],384
same,inhibition,[1],-5.2% (inactive)
same,inhibition of aggregation,[2],-10.1% (inactive)
same,nuclei count,[2],106%
same,inhibition,[3],-22% (inactive)
same,nuclei count,[3],108%
same,fluorescence slope,[4],-0.519 (inactive)
same,NADPH fluorescence slope,[5],-8.5e-05 (inactive)
same,slope,[6],0.00437 (inactive)
same,inhibition,[7],-15.9% (inactive)
same,inhibition,[8],-9.58% (inactive)
Cc1ccc(C)c(N2CCN(Cc3nnnn3C3CCCCC3)CC2)c1,cell count,[1],458
same,inhibition,[1],-4.4% (inactive)
same,inhibition of aggregation,[2],-7.6% (inactive)
same,nuclei count,[2],123%
same,inhibition,[3],-49.3% (inactive)
same,nuclei count,[3],112%
same,fluorescence slope,[4],-0.626 (inactive)
same,NADPH fluorescence slope,[5],-2.5e-05 (inactive)
same,slope,[6],0.00597 (inactive)
same,inhibition,[7],11.6% (inactive)
same,inhibition,[8],34.8% (inactive)
CCOC(=O)c1cccc(NC(=O)C2CCN(S(=O)(=O)c3cccs3)CC2)c1,cell count,[1],369
same,inhibition,[1],-5.7% (inactive)
same,inhibition of aggregation,[2],3.6% (inactive)
same,nuclei count,[2],90.7%
same,inhibition,[3],-45.4% (inactive)
same,nuclei count,[3],128%
same,fluorescence slope,[4],-0.634 (inactive)
same,NADPH fluorescence slope,[5],-3.5e-05 (inactive)
same,slope,[6],0.00624 (inactive)
same,inhibition,[7],3.96% (inactive)
same,inhibition,[8],5.8% (inactive)
O=C(CCc1ccc(S(=O)(=O)N2CCOCC2)cc1)NCCc1ccccn1,cell count,[1],709
same,inhibition,[1],3.1% (inactive)
same,inhibition of aggregation,[2],-8% (inactive)
same,nuclei count,[2],104%
same,inhibition,[3],-158% (inactive)
same,nuclei count,[3],144%
same,fluorescence slope,[4],-0.568 (inactive)
same,NADPH fluorescence slope,[5],1.5e-05 (inactive)
same,slope,[6],0.00601 (inactive)
same,inhibition,[7],-4.86% (inactive)
same,inhibition,[8],1.41% (inactive)
CSc1cccc(NC(=O)CN(C)S(=O)(=O)c2ccccc2)c1,cell count,[1],407
same,inhibition,[1],4.6% (inactive)
same,inhibition of aggregation,[2],-0.4% (inactive)
same,nuclei count,[2],103%
same,inhibition,[3],-183% (inactive)
same,nuclei count,[3],111%
same,fluorescence slope,[4],-0.406 (inactive)
same,NADPH fluorescence slope,[5],-3.2e-05 (inactive)
same,slope,[6],0.00611 (inactive)
same,inhibition,[7],6.98% (inactive)
same,inhibition,[8],-6.52% (inactive)
CCn1c(SCC(=O)Nc2ccc3c(c2)OCO3)nc2c(c1=O)SC(C)C2 (centres undefined),cell count,[1],496
same,inhibition,[1],9.6% (inactive)
same,inhibition of aggregation,[2],4% (inactive)
same,nuclei count,[2],111%
same,inhibition,[3],15.4% (inactive)
same,nuclei count,[3],95.3%
same,fluorescence slope,[4],-0.561 (inactive)
same,NADPH fluorescence slope,[5],-5e-05 (inactive)
same,slope,[6],0.00661 (inactive)
same,inhibition,[7],-0.539% (inactive)
same,inhibition,[8],16.9% (inactive)
CCOc1cc(C2NC(=O)N(C)C(C)=C2C(=O)OC)cc(Br)c1O (centres undefined),cell count,[1],620
same,inhibition,[1],-17.6% (inactive)
same,inhibition of aggregation,[2],-9.6% (inactive)
same,nuclei count,[2],110%
same,inhibition,[3],-13.7% (inactive)
same,nuclei count,[3],104%
same,fluorescence slope,[4],-0.611 (inactive)
same,NADPH fluorescence slope,[5],-4.2e-05 (inactive)
same,slope,[6],0.00546 (inactive)
same,inhibition,[7],-0.511% (inactive)
same,inhibition,[8],5.13% (inactive)
CCOc1ccccc1OCCn1nnc2ccccc21,cell count,[1],312
same,inhibition,[1],-0.2% (inactive)
same,inhibition of aggregation,[2],-1.3% (inactive)
same,nuclei count,[2],114%
same,inhibition,[3],-6.1% (inactive)
same,nuclei count,[3],109%
same,fluorescence slope,[4],-0.443 (inactive)
same,NADPH fluorescence slope,[5],-5.5e-05 (inactive)
same,slope,[6],0.0043 (inactive)
same,inhibition,[7],1.2% (inactive)
same,inhibition,[8],-3.68% (inactive)
O=S(CC(O)COCc1ccc(Cl)cc1)c1ccccn1 (centres undefined),cell count,[1],420
same,inhibition,[1],-7.1% (inactive)
same,inhibition of aggregation,[2],-11.3% (inactive)
same,nuclei count,[2],107%
same,inhibition,[3],-37% (inactive)
same,nuclei count,[3],127%
same,fluorescence slope,[4],-0.442 (inactive)
same,NADPH fluorescence slope,[5],6.3e-05 (inactive)
same,slope,[6],0.00586 (inactive)
same,inhibition,[7],18.9% (inactive)
same,inhibition,[8],23.8% (inactive)

# — PubChem BioAssay
